# According to ChEMBL document CHEMBL3988442, “University of Dundee, Small-Polar-MMV Screening Library” (2021):
# For some assays here: Potency and affinity values are given separately.
# Tests used:
# Design in all cases: scale not given: direction of the effect not stated beside the values
# [1] = target: Protein translocase subunit SecA (Escherichia coli (strain K12)) (UniProt P10408); experiment: Assay to Identify E. coli SecA ATPase Inhibitors; type: functional; conditions: 30 µM
# [2] = target: T1, Ubiquitin-activating enzyme e1, putative (Leishmania donovani (strain BPK282A1)) (UniProt E9BSI1); experiment: Leishmania donovani Ubiquitin Activating Enzyme (LdE1); type: functional; conditions: 30 µM
# T1 sequence (whole entry): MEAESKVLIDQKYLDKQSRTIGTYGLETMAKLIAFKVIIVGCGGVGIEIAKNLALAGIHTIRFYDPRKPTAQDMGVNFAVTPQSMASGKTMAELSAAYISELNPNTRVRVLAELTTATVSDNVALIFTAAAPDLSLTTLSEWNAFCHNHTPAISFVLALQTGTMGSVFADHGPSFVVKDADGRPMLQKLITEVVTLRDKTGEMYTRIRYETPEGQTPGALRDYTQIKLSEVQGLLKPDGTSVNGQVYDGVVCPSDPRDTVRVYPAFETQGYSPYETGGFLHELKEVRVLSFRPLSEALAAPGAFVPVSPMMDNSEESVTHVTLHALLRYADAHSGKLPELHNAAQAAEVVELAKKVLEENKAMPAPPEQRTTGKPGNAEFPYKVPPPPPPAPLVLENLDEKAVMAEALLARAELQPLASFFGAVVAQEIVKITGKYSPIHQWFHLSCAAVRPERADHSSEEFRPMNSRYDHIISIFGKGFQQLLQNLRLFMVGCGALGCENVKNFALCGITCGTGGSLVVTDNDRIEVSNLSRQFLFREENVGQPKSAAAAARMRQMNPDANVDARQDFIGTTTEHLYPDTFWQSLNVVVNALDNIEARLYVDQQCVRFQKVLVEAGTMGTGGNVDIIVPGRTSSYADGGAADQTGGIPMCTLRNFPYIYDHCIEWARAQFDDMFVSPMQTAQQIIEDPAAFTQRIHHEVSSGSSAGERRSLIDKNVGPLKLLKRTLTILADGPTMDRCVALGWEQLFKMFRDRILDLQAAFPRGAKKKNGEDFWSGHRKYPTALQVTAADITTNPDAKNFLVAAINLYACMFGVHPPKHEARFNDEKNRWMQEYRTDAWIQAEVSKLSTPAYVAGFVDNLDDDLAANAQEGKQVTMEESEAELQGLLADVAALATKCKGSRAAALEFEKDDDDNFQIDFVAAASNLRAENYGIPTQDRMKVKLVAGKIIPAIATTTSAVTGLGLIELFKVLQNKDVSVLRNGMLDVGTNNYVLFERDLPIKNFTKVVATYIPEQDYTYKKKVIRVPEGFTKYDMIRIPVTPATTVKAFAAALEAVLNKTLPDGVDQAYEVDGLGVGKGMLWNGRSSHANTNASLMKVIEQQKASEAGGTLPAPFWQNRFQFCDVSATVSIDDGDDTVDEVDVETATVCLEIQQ
# [3] = target: AMP-activated protein kinase, AMPK (Homo sapiens) (UniProt P54646+O43741+P54619+Q9UGJ0+Q9Y478+Q13131+Q9UGI9); experiment: AMP-dependent Kinase enzyme assay. An in vitro enzyme assay that detects ADP turnover that is directly proportional to AMPK activity. This uses naive AMPK that is activated during the assay with MK-8722; type: functional; conditions: 30 µM
# [4] = target: Sialic acid-binding Ig-like lectin 9 (Homo sapiens) (UniProt Q9Y336); experiment: Hs-Siglec9 ALPHAscreen SOP 20170721; conditions: 10 µM
# Chain of Sialic acid-binding Ig-like lectin 9 (Homo sapiens) (Q9Y336 whole entry): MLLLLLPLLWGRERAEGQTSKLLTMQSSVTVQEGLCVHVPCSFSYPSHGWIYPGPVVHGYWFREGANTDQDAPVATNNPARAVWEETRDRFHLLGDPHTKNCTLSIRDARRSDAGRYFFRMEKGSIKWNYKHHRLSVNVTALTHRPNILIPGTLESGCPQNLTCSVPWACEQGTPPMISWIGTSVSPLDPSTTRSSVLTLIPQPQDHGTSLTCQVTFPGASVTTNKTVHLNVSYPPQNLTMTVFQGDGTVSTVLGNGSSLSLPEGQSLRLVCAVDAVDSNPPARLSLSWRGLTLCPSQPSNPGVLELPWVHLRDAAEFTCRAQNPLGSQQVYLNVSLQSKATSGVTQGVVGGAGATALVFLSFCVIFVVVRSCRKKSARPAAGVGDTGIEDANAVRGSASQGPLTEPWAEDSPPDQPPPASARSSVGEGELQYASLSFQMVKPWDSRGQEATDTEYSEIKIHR
# [5] = test system: Trypanosoma cruzi; experiment: Trypanosoma cruzi phosphomannomutase and mannose-1-phosphate guanylyltransferase assay; type: functional; conditions: 10 µM
# [6] = target: T2, Arginase-2, mitochondrial (Homo sapiens) (UniProt P78540); experiment: in vitro enzyme assay to detect the production of urea directly proportional to the activity of Arginase II; type: functional; conditions: 33.3 µM; also: in the data most compounds retested in dose-response had high values
# T2 sequence (whole entry): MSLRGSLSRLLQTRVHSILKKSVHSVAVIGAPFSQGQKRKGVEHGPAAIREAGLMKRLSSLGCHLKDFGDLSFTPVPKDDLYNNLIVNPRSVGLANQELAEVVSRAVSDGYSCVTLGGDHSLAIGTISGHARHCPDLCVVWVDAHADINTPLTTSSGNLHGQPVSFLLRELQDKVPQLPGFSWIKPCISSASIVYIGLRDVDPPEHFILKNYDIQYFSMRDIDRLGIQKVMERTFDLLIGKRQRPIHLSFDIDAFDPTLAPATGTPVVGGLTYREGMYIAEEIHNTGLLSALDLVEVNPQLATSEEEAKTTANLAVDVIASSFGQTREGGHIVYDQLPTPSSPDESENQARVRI
# [7] = target: T3, Proteasome subunit beta (Trypanosoma cruzi) (UniProt O96673); experiment: Trypanosoma cruzi proteasome chymotrypsin-like activity (TcProtChymo) assay.; also: in the data most compounds retested in dose-response had high values; type: functional; conditions: 9.37 µM
# T3 sequence (whole entry): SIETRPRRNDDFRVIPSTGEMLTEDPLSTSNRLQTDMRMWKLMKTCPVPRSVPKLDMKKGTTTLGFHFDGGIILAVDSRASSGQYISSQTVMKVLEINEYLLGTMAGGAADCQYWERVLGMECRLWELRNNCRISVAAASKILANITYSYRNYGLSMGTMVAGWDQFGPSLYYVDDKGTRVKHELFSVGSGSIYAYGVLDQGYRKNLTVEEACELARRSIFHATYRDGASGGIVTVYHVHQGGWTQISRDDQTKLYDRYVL
# [8] = species: Homo sapiens; experiment: To identify inhibition of the IFN signalling (Jak-Stat) pathway via expression of an eGFP reporter gene under the control of an IFN-stimulated response element (ISRE) containing MxA promoter.; type: functional; conditions: 30 µM
# [9] = target: T4, Tyrosyl-tRNA synthetase, putative (Trypanosoma cruzi (strain CL Brener)) (UniProt Q4DSP6); experiment: Trypanosoma cruzi tyrosyl tRNA synthetase (TcYRS) _High Tyrosine SOP; type: functional; conditions: 30 µM; also: in the data most compounds retested in dose-response had high values
# T4 sequence (whole entry): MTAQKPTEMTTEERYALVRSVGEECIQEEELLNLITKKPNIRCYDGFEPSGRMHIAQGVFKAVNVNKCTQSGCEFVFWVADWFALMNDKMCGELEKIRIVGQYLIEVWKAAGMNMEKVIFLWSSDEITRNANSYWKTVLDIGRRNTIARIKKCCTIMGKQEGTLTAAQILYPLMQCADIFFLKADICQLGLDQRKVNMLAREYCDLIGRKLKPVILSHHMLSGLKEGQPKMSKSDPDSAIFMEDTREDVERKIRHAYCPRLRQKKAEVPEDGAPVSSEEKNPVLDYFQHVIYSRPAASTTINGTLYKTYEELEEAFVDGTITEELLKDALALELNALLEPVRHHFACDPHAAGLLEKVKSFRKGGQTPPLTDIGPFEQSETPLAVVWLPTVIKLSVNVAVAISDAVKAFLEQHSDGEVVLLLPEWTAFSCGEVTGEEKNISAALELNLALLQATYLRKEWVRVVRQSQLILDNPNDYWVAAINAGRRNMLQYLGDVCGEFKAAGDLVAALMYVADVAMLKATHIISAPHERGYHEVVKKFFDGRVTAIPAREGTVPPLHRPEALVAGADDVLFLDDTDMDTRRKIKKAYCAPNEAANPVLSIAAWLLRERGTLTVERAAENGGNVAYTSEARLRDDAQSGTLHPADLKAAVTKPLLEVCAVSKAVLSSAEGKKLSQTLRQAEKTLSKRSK
# [10] = target: T4, Tyrosyl-tRNA synthetase, putative (Trypanosoma cruzi (strain CL Brener)); experiment: Trypanosoma cruzi tyrosyl tRNA synthetase (TcYRS) SOP; type: functional; conditions: 30 µM
# [11] = target: Chromo domain-containing protein 1 (Saccharomyces cerevisiae (strain ATCC 204508 / S288c) (Baker's yeast)) (UniProt P32657); experiment: ScCHD-1 Enzyme Inhibition Assay; type: functional; conditions: 30 µM; also: in the data most compounds retested in dose-response had high values
# Chain of Chromo domain-containing protein 1 (Saccharomyces cerevisiae (strain ATCC 204508 / S288c) (Baker's yeast)) (P32657 whole entry, the tested form may be a part): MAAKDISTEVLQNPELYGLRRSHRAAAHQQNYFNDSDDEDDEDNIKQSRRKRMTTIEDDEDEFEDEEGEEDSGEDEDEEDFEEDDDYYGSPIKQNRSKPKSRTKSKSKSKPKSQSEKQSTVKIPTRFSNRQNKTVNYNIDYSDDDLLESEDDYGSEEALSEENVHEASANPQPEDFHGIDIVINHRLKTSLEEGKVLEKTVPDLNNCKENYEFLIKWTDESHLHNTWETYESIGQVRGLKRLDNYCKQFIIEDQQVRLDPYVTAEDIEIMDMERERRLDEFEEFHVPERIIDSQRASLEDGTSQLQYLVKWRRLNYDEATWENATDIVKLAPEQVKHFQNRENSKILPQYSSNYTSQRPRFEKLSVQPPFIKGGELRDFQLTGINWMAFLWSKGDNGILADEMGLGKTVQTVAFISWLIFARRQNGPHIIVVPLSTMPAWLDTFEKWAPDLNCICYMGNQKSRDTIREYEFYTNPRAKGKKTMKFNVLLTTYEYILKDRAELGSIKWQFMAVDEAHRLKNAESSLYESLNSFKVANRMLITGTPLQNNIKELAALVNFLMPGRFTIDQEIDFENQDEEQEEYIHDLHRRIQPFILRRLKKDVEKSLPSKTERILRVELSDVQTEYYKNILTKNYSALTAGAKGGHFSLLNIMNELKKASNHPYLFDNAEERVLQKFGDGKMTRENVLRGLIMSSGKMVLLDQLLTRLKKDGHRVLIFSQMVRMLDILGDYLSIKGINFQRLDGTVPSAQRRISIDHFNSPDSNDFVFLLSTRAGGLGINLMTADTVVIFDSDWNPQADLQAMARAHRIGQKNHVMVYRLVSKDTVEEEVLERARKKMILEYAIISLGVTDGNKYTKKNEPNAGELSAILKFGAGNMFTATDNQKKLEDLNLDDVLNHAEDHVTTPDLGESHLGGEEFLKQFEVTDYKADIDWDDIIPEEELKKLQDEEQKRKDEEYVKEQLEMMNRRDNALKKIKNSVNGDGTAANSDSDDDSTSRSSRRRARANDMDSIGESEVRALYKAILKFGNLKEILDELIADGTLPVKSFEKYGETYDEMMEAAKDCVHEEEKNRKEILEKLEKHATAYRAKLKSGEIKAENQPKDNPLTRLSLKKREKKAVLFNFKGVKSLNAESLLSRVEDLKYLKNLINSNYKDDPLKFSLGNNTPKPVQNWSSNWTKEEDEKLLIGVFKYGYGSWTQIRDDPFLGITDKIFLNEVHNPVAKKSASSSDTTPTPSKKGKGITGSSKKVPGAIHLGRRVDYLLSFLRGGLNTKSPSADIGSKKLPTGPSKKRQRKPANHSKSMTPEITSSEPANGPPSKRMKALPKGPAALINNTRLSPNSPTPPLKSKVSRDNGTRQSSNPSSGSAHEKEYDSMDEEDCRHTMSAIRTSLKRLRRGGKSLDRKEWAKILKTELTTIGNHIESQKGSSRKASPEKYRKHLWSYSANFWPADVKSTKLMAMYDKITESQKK
# Chain of Protein translocase subunit SecA (Escherichia coli (strain K12)) (P10408 whole entry): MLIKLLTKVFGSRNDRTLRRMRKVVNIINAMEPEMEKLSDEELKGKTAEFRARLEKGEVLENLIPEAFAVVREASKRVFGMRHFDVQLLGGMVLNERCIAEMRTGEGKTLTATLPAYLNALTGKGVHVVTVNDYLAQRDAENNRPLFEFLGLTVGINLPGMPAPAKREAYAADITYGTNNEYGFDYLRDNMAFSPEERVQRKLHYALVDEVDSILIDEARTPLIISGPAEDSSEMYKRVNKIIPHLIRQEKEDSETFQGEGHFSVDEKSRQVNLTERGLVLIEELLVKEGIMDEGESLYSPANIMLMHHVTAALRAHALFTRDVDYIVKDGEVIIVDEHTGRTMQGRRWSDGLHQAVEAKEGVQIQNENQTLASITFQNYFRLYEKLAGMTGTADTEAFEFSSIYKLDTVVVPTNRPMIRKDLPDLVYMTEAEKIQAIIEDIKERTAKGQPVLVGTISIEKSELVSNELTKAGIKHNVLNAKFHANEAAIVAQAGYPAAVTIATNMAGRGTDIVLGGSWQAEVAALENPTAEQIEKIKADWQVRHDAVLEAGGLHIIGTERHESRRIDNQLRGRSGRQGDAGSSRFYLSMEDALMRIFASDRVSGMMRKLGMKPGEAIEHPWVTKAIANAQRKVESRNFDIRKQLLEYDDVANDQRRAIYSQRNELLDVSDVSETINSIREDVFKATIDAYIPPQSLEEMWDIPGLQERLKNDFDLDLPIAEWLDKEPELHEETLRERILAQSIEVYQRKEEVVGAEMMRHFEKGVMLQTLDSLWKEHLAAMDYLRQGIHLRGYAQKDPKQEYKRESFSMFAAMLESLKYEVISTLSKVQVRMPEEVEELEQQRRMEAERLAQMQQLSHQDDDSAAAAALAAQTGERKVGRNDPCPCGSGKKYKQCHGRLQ
SMILES,Percent Effect [1] [%],Percent Effect [2] [%],Percent Effect [3] [%],Percent Effect [4] [%],Percent Effect [5] [%],Percent Effect [6] [%],Percent Effect [7] [%],Percent Effect [8] [%],Percent Effect [9] [%],Percent Effect [10] [%],Percent Effect [11] [%]
CNC(=O)C1CCN(C(=O)CCn2cccn2)CC1,-7.35,13.5,2.1,7.36,-4.92,5.73,-1.44,19.3,-0.99,-1.22,6.84
Cn1ncc2c(NCCOc3ccc(F)cc3)nc(C3CCCC3)nc21,-2.15,5.48,12.7,7.22,9.79,2.27,-0.355,49.2,5.38,10,-3.29
Cc1nc(C)n(C2CCCN(C(=O)c3cnc[nH]3)C2)n1 (configuration not stated),-4.48,-2.7,-9.26,8.79,-4.43,2,-2.7,0.378,-5.42,1.24,6.8
CCN(CC)C(=O)c1ccn(COc2cc(C)cc(C)c2)n1,-0.199,22.7,-7.15,1.4,-0.982,-5.81,14.1,41.2,4.23,12.8,-12.1
O=C1NC(c2ccccc2)=N[C@@]12CC[C@@H]1CN(CC3CCOCC3)C[C@@H]12,-1.53,0,5.75,-1.86,-1.54,-48.6,0.684,-0.209,-27.1,-5,-1.93
c1cnnc(N2CCCC2CNc2ncnc3c2CCC3)c1 (configuration not stated),-5.27,1.27,4.89,-6.25,-1.95,3.66,1.54,-1.2,11.5,15.2,1.39
COCC(c1cccc(C(F)(F)F)c1)N(C)C(=O)c1ccncc1 (configuration not stated),-4.42,21.1,-0.328,-2.24,8.46,-4.21,23.2,26.2,8.33,21.9,-14.7
CC(O)CN1CCN(C(=O)CN(C)c2cnccn2)CC1 (configuration not stated),3.16,5.41,-4.8,6.58,-2.12,-70,16.6,5.3,3.7,4.88,-5.99
Cc1nc(C2CCCN(C(=O)c3sccc3C3CC3)C2)no1 (configuration not stated),-1.32,-1.39,-29,-2.96,-0.486,-0.442,11.9,5.93,0,0,-0.247
O=C(C1COCCO1)N1CCN(Cc2ccc3c(c2)CCO3)CC1 (configuration not stated),-1.12,-5.26,-0.262,5.55,1.21,-2.52,-0.0846,-4.94,3.45,3.7,-2.12
COc1ccccc1S(=O)(=O)N1CCC(Oc2cccnn2)CC1,-5.78,-5.48,-9.71,-3.66,-4.11,-0.909,3.9,16.2,-1.07,-2.5,-1.62
O=C1NC(c2ccccc2)=N[C@@]12CC[C@@H]1CN(Cc3ccccc3)C[C@@H]12,-1.1,10.7,-2.75,0.12,2.12,-43.5,7.18,3.72,10.4,27.5,-8.07
Cc1cnn(C2CN(CC(O)c3ccc4c(c3)OCCO4)C2)c1 (configuration not stated),-0.511,-24,-2.25,-4.57,-0.292,0,7.5,10.6,13.7,13.6,-6.83
Cc1cccc(S(=O)(=O)NCC(C)N2CCN(C)CC2)c1Cl (configuration not stated),-5.19,2.6,-2.53,-0.382,-0.492,-2.76,2.83,7.45,0,3.7,0.187
COCCN1CCC(CN(CC2CCCO2)C(=O)COC)CC1 (configuration not stated),-4.47,15.3,-11,28.6,7.09,4.86,5.79,-0.94,3.16,15.4,-9.34
Cc1ccc(CC(=O)N(C)CC2(O)CCN(c3ccccn3)C2)s1 (configuration not stated),-3.85,-1.35,12.4,-1.42,0.198,-2.09,0,1.85,4.3,6.49,-1.65
Cc1noc(NC(=O)c2ccc(Br)cc2)n1,-5.08,26.3,-4.88,4.49,6.44,1.44,16.3,70,8.37,28.4,-5.14
CC(C)c1nc(C2CCCN(C(=O)Cc3cccnc3)C2)no1 (configuration not stated),-0.76,16.2,-13.3,-2.67,-10.3,-1.6,2.16,25.4,5.42,6.17,-2.89
CCn1cc(NC(=O)NCC2(N3CCOCC3)CCSC2)cn1 (configuration not stated),-1.63,13.5,2.58,16.6,1.74,13.8,17.2,-1.24,6.88,7.32,-4.92
CCc1ncc(C(=O)N2CCCCC2Cn2cccn2)s1 (configuration not stated),-0.823,0,2.6,-4.33,-3.44,1.66,-4.13,7.71,2.97,-23.2,10.1
Cn1nc(C2CCCN(C(=O)Cc3ccsc3)C2)c2nccnc21 (configuration not stated),-5.11,9.46,7.86,10.4,-5.14,-1.16,8.89,23.9,-1.07,6.49,-13.9
CN1CCN(C(CNC(=O)CCn2cccn2)c2cccs2)CC1 (configuration not stated),1.81,-2.67,-4.22,0.224,-3.6,4.17,6.63,5.37,2.73,3.7,2.11
